According to PubChem BioAssay (NCATS):
Results filed as inconclusive are left out. Entries that show only a call come without a potency. Active and inactive are the calls of the source. The call rests on the fitted dose curve; in most records, active means well fitted curve in the direction sought with a large enough effect; inconclusive means small, poorly fitted or top-dose-only effect, or another doubt; inactive means no such curve, though single readings can be large; an effect the other way counts as inactive or inconclusive. Where a SMILES comes first, the peptide text is derived from it. The star is where a group is joined. Cbz = O=C(OCc1ccccc1)*; CH2Cl = ClC*

What was measured:
[1] = Primary qHTS for inhibitors of nuclear receptor binding SET domain protein 2 (NSD2) in an isogenic RCH-ACV NSD2 p.E1099K mutant (9B) (AID 1645876)
[2] = Primary qHTS for inhibitors of nuclear receptor binding SET domain protein 2 (NSD2) in an RCH-ACV wild type WT cells (2C) (AID 1645877)
Further: nearly all actives have a fitted effect of over 70% in size.
Potency means the concentration at half of the fitted maximal effect.

Which Potency [1] does the source give for `CC(C)C[C@H](NC(=O)CNC(=O)OCc1ccccc1)C(=O)N[C@@H](Cc1ccccc1)C(=O)CCl` (Cbz-Gly-Leu-Phe-CH2Cl) here?
The Potency was 7.28 µM (active).

And the Potency [2]?
The Potency was 3.65 µM (active).

For `C=C1[C@H]2CC[C@H](C(=O)O)[C@@]23CC[C@H](C3)C1(C)C`, which Potency [1] is on record?
Its Potency is “inactive”.

What about the Potency [2] of the same compound?
Its Potency is “inactive”.

With `CCC/C=C\C=C/CCc1cc(O)c([C@@H]2O[C@H](CO)[C@@H](O)[C@H](O)[C@H]2O)c(O)c1C(=O)OC` as the compound, how does the Potency [1] read?
The Potency was “inactive”.

And the Potency [2]?
The Potency was “inactive”.

For `C/C=C(\C)C(=O)O[C@H]1C=CC(=O)O[C@H]1/C=C/[C@@H](O)[C@H](C)O`, which Potency [1] is on record?
The Potency was 16.3 µM (active).

What about the Potency [2] of the same compound?
Its Potency is 5.78 µM (active).

Which Potency [1] does the source give for `Nc1nc2c(nc(Br)n2[C@@H]2O[C@@H]3COP(=O)(O)O[C@H]3[C@H]2O)c(=O)[nH]1` here?
Its Potency is “inactive”.

What about the Potency [2] of the same compound?
Its Potency is “inactive”.
